Consider 36 molecules from PubChem BioAssay.

In one experiment the test system is Plasmodium falciparum Sir2 (PF13_0152, Sir2A). The experiment can be described thus: Plasmodium falciparum Sir2A binding compounds – biochemical, small-molecule microarray, 635 nm fluorescence, primary screen (AID 1098).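 Note: score merges spot fluorescence intensity with its signal-to-noise ratio.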 As to conditions: fluorescence 635 nm, higher = more signal.
As to `CCOC(=O)[C@H](CC(C)C)NC(=O)CCC1CC(OC(=O)NCCc2ccc(F)cc2)CC2(CCCC(COC(=O)NCCOC)O2)O1` (stereo partly drawn), the composite z-score was determined as 0.745.
The same measure, in the same setting: with `CCN1C(=O)[C@H]2[C@H]3[C@H](O)[C@H](O)CC(=NOC(C)CN4CCCc5nc(C)c(C)cc54)[C@@H]3CC[C@H]2C1=O` (stereo partly drawn) the figure was 0.333; with `CC(C)=CCCC(C)=CCON=C1[C@H]2CCn3c(=O)n(-c4ccccc4)c(=O)n3[C@H]2[C@H](O)[C@@H]2O[C@H]12`, 1.05.
`O=C1C=C[C@@H](O)[C@@H]2[C@@H]3C(=O)N(Cc4ccccc4)C(=O)[C@@H]3CC[C@@H]12` returned a composite z-score of 0.295.
Consider `CCCCOC(OCCCC)C(O)CSc1ccc2ccccc2c1` (stereo not drawn), for which the composite z-score turned out to be 0.302.
In turn, `CC[C@@H](c1ccccc1)n1c(=O)n2n(c1=O)[C@H]1[C@H](O)[C@@H]3O[C@@H]3C(=NOCc3ccccc3)[C@H]1CC2` displayed a composite z-score of 0.217.
On the same count and under the same terms, with `CC(CCN1CCCc2nc(C)c(C)cc21)=NOC[C@@H](C)[C@H](OCc1ccccc1)C(C)C` the figure was -0.438.

Tested on in a further experiment: not listed separately
Kind of experiment: probe aDKK1 binding to arrayed compounds – biochemical, biotinylated probe, 635/667 nm fluorescence, primary screen (AID 1099).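 Note: score merges 667nm spot fluorescence with signal to noise across triplicate slides; reference of the scale not given here.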 The settings on record: small-molecule microarray, higher = more signal.
`CC(C)CN1CCc2nc(-c3ccccc3)c3c(c2C1)CO[C@@H](C)C3`: the composite z-score was 0.264.
Same read-out and setting: with `COCC#Cc1ccc([C@@H]2N[C@H](C(=O)O)CC[C@H]2C)cc1` the figure was 0.159; with `C[C@@H](c1ccccc1)N1C(=O)[C@H]2[C@H]3[C@H](O)[C@H](O)CC(=NOC[C@@H](O)COCc4ccco4)[C@H]3CC[C@H]2C1=O`, -0.427.
`CCOC(=O)[C@H](CC(C)C)NC(=O)CCC1CC(OC(=O)NCc2ccc3c(c2)OCO3)CC2(CCCC(COC(=O)NCCc3ccc(Cl)cc3)O2)O1` (stereo partly drawn) returned a composite z-score of -0.0218.
The same measure, in the same setting: with `C#CCCCON=C1C[C@@H](O)[C@@H](O)[C@@H]2[C@@H]3C(=O)N(C4CCCCC4)C(=O)[C@@H]3CC[C@@H]12` the figure was 0.0266.
`CC(C)=CCCC(C)=CCON=C1C[C@@H](O)[C@@H](O)[C@@H]2[C@@H]3C(=O)N(c4cccc(Oc5ccccc5)c4)C(=O)[C@@H]3CC[C@H]12` displayed a composite z-score of -0.183.
Molecule `COc1ccc(O[C@H]2C=C[C@@H](C#Cc3ccccc3)O[C@@H]2CO)cc1` returned a composite z-score of -0.139.
The same measure, in the same setting: with `CCCNC(=O)OC[C@H]1O[C@H](CCON=C[C@@H](NS(=O)(=O)c2ccc(C)cc2)[C@H](C)C=CCC(=O)OC)C=C[C@@H]1Oc1ccc(OC)cc1` the figure was -0.0175.
The molecule `COC(=O)[C@H](C)NC(=O)CCC1CC(OC(=O)NCc2cccc3ccccc23)CC2(CCCC(COC(=O)NCCCN3CCCC3=O)O2)O1` (stereo partly drawn) gave a composite z-score of -0.102.
On the same count and under the same terms, with `COC(=O)[C@H](C)NC(=O)CCC1CC(OC(=O)NCCc2ccc(F)cc2)CC2(CCCC(COC(=O)NCC3CCCCC3)O2)O1` (stereo partly drawn) the figure was -0.262.
On to `COC(=O)[C@H](C)NC(=O)CCC1CC(OC(=O)NCc2ccc3c(c2)OCO3)CC2(CCCC(COC(=O)NCCc3ccc(Cl)cc3)O2)O1` (stereo partly drawn), for which the composite z-score is -0.146.
Still for that read-out and setting: with `COc1ccc(COC(=O)NN=C2C[C@@H](O)[C@@H](O)[C@@H]3[C@@H]4C(=O)N([C@@H](C)c5ccccc5)C(=O)[C@@H]4CC[C@@H]23)cc1` the figure was 0.0429; with `COc1ccc(O[C@H]2C=C[C@@H](c3ccccc3)O[C@@H]2COC(=O)CCC(C)=NOC[C@@H](O)COCc2ccco2)cc1`, -0.866; with `CCN1C(=O)[C@H]2[C@H]3[C@H](O)[C@H](O)CC(=NOCC(C)C)[C@H]3CC[C@H]2C1=O`, -0.311.
Regarding `CC(=O)OC[C@H]1O[C@H](C#CCC2CCCCC2)C=C[C@@H]1OC(C)=O`, the composite z-score is -0.215.
Still for that read-out and setting: with `CCN1C(=O)[C@H]2[C@H]3[C@H](O)[C@H](O)CC(=NOC[C@@H](O)[C@H]4O[C@@H]5OC(C)(C)O[C@@H]5[C@H]4O)[C@@H]3CC[C@H]2C1=O` the figure was -0.242; with `C[C@@H]1CC[C@@H](C(=O)O)N[C@H]1c1cccc(N2CCOCC2)c1`, -0.191; with `CCOC(=O)NN=C1C[C@@H](O)[C@@H](O)[C@@H]2[C@@H]3C(=O)N(c4ccc(F)cc4F)C(=O)[C@@H]3CC[C@H]12`, -0.349.
On the same count and under the same terms, with `CCC1=NOC(CCC2CC(OC(=O)NCc3cccc4c3OCO4)CC3(CCCC(COC(=O)NCCc4ccc(Cl)cc4)O3)O2)C1` (stereo not drawn) the figure was -0.0936.
The same measure, in the same setting: with `CCOC(=O)CCN1C(=O)[C@H]2[C@H]3[C@H](O)[C@H](O)CC(=NO[C@@H]4O[C@H](CO)[C@@H](O)[C@H](O)[C@H]4O)[C@@H]3CC[C@H]2C1=O` the figure was -0.188; with `CCOC(=O)[C@H](CC(C)C)NC(=O)CCC1CC(OC(=O)NCc2ccc3c(c2)OCO3)CC2(CCCC(COC(=O)NCc3ccccc3)O2)O1` (stereo partly drawn), -0.197; with `CC(C)C(=O)N[C@H]1CCCN1C(=O)C=Cc1ccccc1`, -0.0477.
In turn, `COC(=O)[C@H](C)NC(=O)CCC1CC(OC(=O)NCc2cccc3ccccc23)CC2(CCCC(COC(=O)NCc3ccccc3)O2)O1` (stereo partly drawn) came in with a composite z-score of -0.132.
For the molecule `CCOC(=O)[C@H](CC(C)C)NC(=O)CCC1CC(OC(=O)NCCc2ccc(F)cc2)CC2(CCCC(COC(=O)NCc3cccc4ccccc34)O2)O1` (stereo partly drawn), the composite z-score was -0.0464.
Still for that read-out and setting: with `COC(=O)CC=C[C@@H](C)[C@@H](C=NOC(C)CN1CCCCc2nc(C)c(C)cc21)OC` (stereo partly drawn) the figure was -0.343.
Take `CCN1C(=O)[C@H]2[C@H]3[C@H](O)[C@H](O)CC(=NOC[C@@H](O)COCc4ccco4)[C@H]3CC[C@H]2C1=O`: the composite z-score was -1.
Still for that read-out and setting: with `COCCNC(=O)OCC1CCCC2(CC(OC(=O)NCc3cccc4ccccc34)CC(CCC(=O)N[C@@H](C)C(=O)OC)O2)O1` (stereo partly drawn) the figure was -0.252; with `CC(=O)OC[C@H]1O[C@@H](ON=C(C)CCN2CCCCc3nc(C)c(C)cc32)[C@H](OC(C)=O)[C@@H](OC(C)=O)[C@@H]1OC(C)=O`, -0.208.
The same measure, in the same setting: with `O=C1C=C[C@@H](O)[C@@H]2[C@@H]3C(=O)N(c4cccc(Oc5ccccc5)c4)C(=O)[C@@H]3CC[C@@H]12` the figure was -0.147; with `CCOC(=O)[C@H](CC(C)C)NC(=O)CCC1CC(OC(=O)NCCc2ccc(F)cc2)CC2(CCCC(COC(=O)NCCOC)O2)O1` (stereo partly drawn), 0.0045; with `CCN1C(=O)[C@H]2[C@H]3[C@H](O)[C@H](O)CC(=NOC(C)CN4CCCc5nc(C)c(C)cc54)[C@@H]3CC[C@H]2C1=O` (stereo partly drawn), 0.0478.
On the same count and under the same terms, with `CC(C)=CCCC(C)=CCON=C1[C@H]2CCn3c(=O)n(-c4ccccc4)c(=O)n3[C@H]2[C@H](O)[C@@H]2O[C@H]12` the figure was -0.229; with `O=C1C=C[C@@H](O)[C@@H]2[C@@H]3C(=O)N(Cc4ccccc4)C(=O)[C@@H]3CC[C@@H]12`, -0.262.
The molecule `CCCCOC(OCCCC)C(O)CSc1ccc2ccccc2c1` (stereo not drawn) yielded a composite z-score of 0.166.
As to `CC[C@@H](c1ccccc1)n1c(=O)n2n(c1=O)[C@H]1[C@H](O)[C@@H]3O[C@@H]3C(=NOCc3ccccc3)[C@H]1CC2`, the composite z-score is -0.148.
With `CC(CCN1CCCc2nc(C)c(C)cc21)=NOC[C@@H](C)[C@H](OCc1ccccc1)C(C)C`, the composite z-score is -0.359.
